PLAP activator: human PLAP activation; P05187; purified PLAP enzyme, luminescent substrate read-out; hits give high values; activation fold at 20 µM; actives 1.2% (n = 96,000); AID 696; in the data active = activation fold above about 2
sEH activator: increases human soluble epoxide hydrolase activity; purified human sEH enzymatic activity, activator screen; activation, % at 2 µM; actives 0.04% (n = 91,000); AID 717; in the data active = activation above about 37%
BAP1 inh: inhibitors of human BAP1 deubiquitinase | Q92560 | recombinant BAP1, Ub-AMC hydrolysis fluorescence kinetic; hits give low values | calls only at 20 µM | actives 0.48% (n = 72,000);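 active = activity remaining at or below 50% of control, provided the compound also passes the data quality filters; inactive = the rest, including low values that fail the filters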;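 also: 100% = DMSO wells rate and 0% = substrate alone blank rate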
sEH inhibitor: soluble epoxide hydrolase (human) inhibition | P34913 | actives 0.34% (n = 91,000) | recombinant human sEH enzymatic activity assay | AID 707 | inhibition, % at 2 µM; in the data active = inhibition above about 80%
BAP1 inh conf: confirmation of human BAP1 enzyme inhibitors; purified BAP1, Ub-ethyl ester hydrolysis, HPLC; hits give low values; % of control activity, % at 20 µM; actives 8% (n = 310); shares compounds with BAP1 inh; AID 753;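 active = percent of control activity at or below 60%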
* marks the source's active call; other numbers are inactive results; i = inactive; . = no result shown; + = active, no number. Hits are enriched below; roughly 1.5% of the tested compounds scored in any of these assays.

SMILES	PLAP activator	sEH activator	BAP1 inh	sEH inhibitor	others
CCCCCn1c(=O)c(C(=O)Nc2ccncc2)c(O)c2ccccc21	1.2	.	+	.
COCCCn1c(N)c(C(=O)OC(C)COC)c2nc3ccccc3nc21 (configuration not stated)	1.7	.	.	.
CCCCn1c(N)c(C(=O)NCCN2CCOCC2)c2nc3ccccc3nc21	2.3*	-1	.	0
CCCC12CN3CCN(CC(C3)C1O)C2 (configuration not stated)	.	.	i	.
Nc1c(C(=O)NCCc2ccccc2)c2nc3ccccc3nc2n1CCN1CCOCC1	1.7	2	i	-4
CCC(C)NC(=O)c1c(N)n(CC2CCCO2)c2nc3ccccc3nc12 (configuration not stated)	2*	.	.	.
CCCCCCn1c(=O)c(C(=O)Nc2c(C)n(C)n(-c3ccccc3)c2=O)c(O)c2ccccc21	.	.	+	.	BAP1 inh conf=95
CCCCCn1c(=O)c(C(=O)NCc2ccncc2)c(O)c2ccccc21	1.7	0	.	0
COc1ccc(CNCCc2ccc(F)cc2)c(OC)c1C	.	.	i	.
CCC(C)NC(=O)c1c(N)n(CCCOC)c2nc3ccccc3nc12 (configuration not stated)	2*	15	i	-15
CC(C)(C)OC(=O)c1c(N)n(Cc2ccco2)c2nc3ccccc3nc12	2.1*	6	i	-4
CCN(CC)CCNCC(=O)Nc1ccc(Cl)cc1C(=O)c1ccccc1	2.6*	-9	.	10
CC(Cc1ccccc1)NC(=O)NC(C)Cc1ccccc1 (configuration not stated)	0.9	-98	.	98*
CC(C)CCNC(=O)c1c(N)n(CC2CCCO2)c2nc3ccccc3nc12 (configuration not stated)	2.1*	21	.	-21
Clc1ccc(C(Cl)(Cl)Cl)c(Cl)n1	.	.	i	.
Cc1ccc(NC(=O)CCC(=O)Nc2ccc(Cl)cc2C(=O)c2ccccc2)cc1	.	.	i	.

Assay outcomes: PubChem BioAssay, several laboratories
